Each structure is given as a SMILES string. About 79,000 compounds went through this panel and 15% of them were active in at least one assay; those are over-represented in the sample as a whole. Values without a mark were called inactive. Calls of active or inactive are those of the source. Rule as the data show it: active = growth inhibition above about 70%; inactive = the rest. Where a SMILES comes first, the peptide text is derived from it. [ ]: non-standard residue; d: D form. The star is where a group is joined. ξ: configuration not given here. dThr(3ξ) = CC(O)[C@@H](N)C(=O)O; dNMeL = CN[C@H](CC(C)C)C(=O)O; OBn = c1ccc(CO*)cc1; ξLac = CC(O)C(=O)O

40 compounds from PubChem BioAssay (NCI) can be followed below.

This experiment can be described thus: NCI Yeast Anticancer Drug Screen. Data for the bub3 strain (AID 167). The following applies: S. cerevisiae bub3 mutant strain, at 50.0 µM, stronger effect = higher value. Here is the method: Growth inhibition of yeast strains with defined genetic alterations is measured as a screen for potential anti-cancer activity. Selected strains with alterations in DNA damage repair or cell cycle control were exposed to compounds and growth inhibition was measured relative to vehicle treated controls. The strain used in this assay is bub3
On to `Cc1cccc(C)c1NC(=O)Nc1cccc(Cl)c1`, for which the growth inhibition was 11%.
The result for `O=C=Nc1ccc(Cc2ccc(N=C=O)cc2)cc1` reads -23.9%; that for `Cc1ccc(Sc2cccc3c2C(=O)c2c(Sc4ccc(C)cc4)cccc2C3=O)cc1`, -2.7%.
`O=C1CC2C3CC(Br)C4C3CC2C14` (stereo not given): the growth inhibition was 7.2%.
`CC(=O)OC(C)[C@@H](NC(=O)[C@@H](CC(C)C)N(C)C(=O)[C@@H]1CCCN1C(=O)C(C)O)C(=O)OCc1ccccc1` (stereo not given in full) (H-[ξLac]P[dNMeL][dThr(3ξ)](Ac)-OBn): the growth inhibition was -30.4%.
The result for `Cc1cccc(S(=O)(=O)c2ccccc2)c1` reads 4.35%.
The result for `Nc1cc(Cl)c2c(c1)C(=O)c1ccccc1-2` reads -5.3%.
On to `CN1C/C(=C/c2ccc(N(C)C)cc2)C(=O)/C(=C/c2ccc(N(C)C)cc2)C1`, for which the growth inhibition was -3.7%.
The result for `Brc1ccc2noc(-c3ccccc3)c2c1` reads 9.95%.
As for `O=S(=O)(O)CCCCBr`, the growth inhibition is -3%.
Regarding `Cc1ccc(S(=O)(=O)N(CCCc2c(Cl)nc(N)nc2Cc2ccccc2)c2ccccc2)cc1`, the growth inhibition was -0.8%.
With `CCC(O)(Cc1ccc(OC)cc1)c1ccc(OC)cc1` (stereo not given), the growth inhibition was 11.7%.
In the case of `CC1Cc2ccccc2C2=C3CC=CCC3C3C(=O)OC(=O)C3C21` (stereo not given), the growth inhibition was 6.05%.
Take `COC(=O)/C(=N/O)C(C(=O)OC)C(=O)C(=O)Nc1c(Cl)cc(C)cc1S(=O)(=O)O` (stereo not given): the growth inhibition was -2.9%.
Turning to `CC(=O)Oc1ccc2c(c1)CCC1C2CCC2(C)CC(OC(C)=O)CC12` (stereo not given), the growth inhibition is 0.8%.
As for `CC(=O)Nc1ccc(/C=N/NC(=S)Nc2cccc3cccnc23)cc1`, the growth inhibition is 31.4%.
As for `NCCn1[nH]c(=O)c2ncccc2c1=O`, the growth inhibition was -6.6%.
`CCc1ccccc1NC(=S)NC1CCCCC1`: the growth inhibition was 32.2%.
With `CN(N=O)C(=O)NCCSc1ncnc2nc[nH]c12`, the growth inhibition is -2.5%.
`O=[N+]([O-])c1ccccc1S(=O)(=O)N1CCCc2cc(Cl)ccc21`: the growth inhibition is 20.6%.
For `C1=Nc2ccccc2/C1=C/c1ccc2c(c1)OCO2`, the growth inhibition was 8.85%.
As to `c1ccc([P+](Cc2ccc(C[P+](c3ccccc3)(c3ccccc3)c3ccccc3)cc2)(c2ccccc2)c2ccccc2)cc1`, the growth inhibition is 47.9%.
As for `COC(=O)[C@@H]1Cc2ccc(OC)c(c2)OCCC(=O)N1`, the growth inhibition is -13%.
Turning to `C[N+]1(C)CC=C(N2CCOCC2)CC1`, the growth inhibition was -12.9%.
Turning to `c1cnn(C23C4C5C6C4C2C6C53)c1` (stereo not given), the growth inhibition was -32.5%.
As to `CN(Cc1ccc(Cl)cc1)C(=O)Nc1ccccc1Cl`, the growth inhibition is 40.2%.
For `C=C(CC[C@@H](C)[C@H]1CC[C@@]2(C)C3=C(CC[C@]12C)[C@@]1(C)CC[C@H](O)[C@@H](C)C1CC3)C(C)C` (stereo not given in full), the growth inhibition was 14.6%.
For `CC(=O)/C=C/C1=C(C)CCCC1(C)C` (tested in a mixture with another compound), the growth inhibition is 24.3%.
To `O=C(NN1CCCCC1)NN1CCCCC1` belongs 24%; to `CCC1=NO[C@@H](C(=O)OCc2ccccc2)[C@H]1C`, 9.15%; to `Cc1c([N+](=O)[O-])cc(C(C)(C)C)c(OC(=O)C(Cl)(Cl)Cl)c1[N+](=O)[O-]`, 88.9% (active).
Turning to `Cc1cc2c(C(C)C)c(O)c(O)c(C=Nc3cccc(O)c3)c2c(O)c1-c1c(C)cc2c(C(C)C)c(O)c(O)c(C=Nc3cccc(O)c3)c2c1O`, the growth inhibition was 50.8%.
As to `CCC1C(C#N)(C#N)C1(C#N)C#N`, the growth inhibition is 1.45%.
As to `COc1ccc(CCNC(=O)CC(C)=O)cc1`, the growth inhibition is -38%.
As to `O=C([O-])C[n+]1ccccc1/C=C/c1ccccc1`, the growth inhibition was -7.75%.
Turning to `O=C(Nc1ccccc1F)Oc1ccc(Cl)cc1Cl`, the growth inhibition is 19.4%.
Take `COc1ccc(C(=O)N2CCN(C)CC2)cc1OC`: the growth inhibition is -1.75%.
With `NNC(=S)N/N=C\c1ccnc2ccccc12`, the growth inhibition is 30.2%.
In the case of `CC1(Br)CC2OC3(Br)C=CC(C)(O)C2(CC1=O)C3(C)C` (stereo not given), the growth inhibition is 20.4%.
Regarding `CCC(C)N1C(=O)c2ccccc2C1=O` (stereo not given), the growth inhibition was 11.3%.
